# Measured values: the supplement of paper PMC6555819
# Test system: VDR:RXRa (NR concentration 270 nM, RXRa partner concentration 90 nM)
# Experiment: PBM binding z-score (relative to random genomic background probes); higher = stronger binding; sequences stand for … in GC…GCGATTGACAGCGTAGAATGAAGG
# Experimental: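 Protein-binding microarray (Agilent 4x180K custom design, double-stranded 60-nt probes: 5' GC cap, 34-nt variable region, 24-nt constant primer region; full probe sequence given). Purified or IVT nuclear receptor:RXRα heterodimers (3:1 NR:RXRα, mostly 270:90 nM) or homodimers were incubated for 1 h in PBS with 2% milk and no ligand, then detected with Alexa488 antibodies. Fluorescence from o1-orientation probes (~5 replicates averaged) was converted to z-scores against 500 random hg19 background probes. Variable regions are seed direct-repeat (DR0–DR5) sites, all their single-nucleotide variants and half-site ablations.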
row,Sequence,PBM binding z-score
1,CCGACTGGGGCAGAAAGGTTAGCATACCATCCGG,0.00712
2,GCTGCTAGGTCAGGTTGGTCAGCGAACGGGTACG,0.566
3,CCGACTGGGGCAAGGTTACCACAACGCACAGCCA,0.188
4,GGAACGAGGGCAAGTTTATAGCAGAGTTTGATGG,1.32
5,GGAACGAGGGAATTCGAGTTGATAGCATGGCGAT,-0.217
6,ACTTACGGGTCAACGAGGGTATAGCACGCGTATA,7.1
7,GACACAGGGTCAAGGCCAGAGTACGCGTATTGAT,4.36
8,CGTCCAAGGTCAGAGAGGTCAGTCAATGCCGAGT,7.68
9,CCTATTAGTTGACCATAAGGGCAACCGCAGCTCG,0.982
10,GCGACTGGGGCAAATCAGGTTACCATAAGGTTGG,0.324
11,CCTAGCAGGCCAGGGTCAGTCAAGCATTTCGCTT,0.634
12,GTTGCTAGGTCAACTGATGGTCAGCTAAAGCTCG,2.05
13,TTGAGTAGGTTAGTCGGGGCATTCAGCCAACATA,2.47
14,ACTTACGGGACAACGAGGTTATAGCACGCGTATA,2.29
15,CCTACTGGGCCAAGGTCCTTGATCAGTCAAAGCA,-0.657
16,GTACCAAGGTGACTAGGTCGTTGATGAGTAGGCG,0.346
17,TCTCGGAGGACACGAAAGGTCAGAGCTCGACATC,3.28
18,CCTATTAGTTGACCATAACGGCAACCGAAGCTCG,0.7
19,CCTTACGGGTCACTGACAGGGTATAGCATTTGGA,3.15
20,TCTTTTAGTTGATTAGGGCAACCGAAACAGCGGA,0.986

row,Sequence,PBM binding z-score
1,ATAGGTAGGTTATCGGGTCATTCAGTTTGCGCAT,5.32
2,CCTAGTTGGTCAGGAGGTCAGACACCGGATATGA,2.22
3,GCTCGGAGGACATGGTCAGAGCTTTGTCCGTAGA,-0.753
4,ATCGAAAGGTCGACGAGGTGCGTATACACCGTTT,4.18
5,CCGAGTAGGTTATGGGGCATTAAGGCAACGGTGA,0.259
6,CCTGCGAGGTCAATGGTCAGCTAAAGCAGCTCGC,4.73
7,TCGAGTAGGTTACCAATGGGGTATTCAGCTTTCT,0.0284
8,TCTTTTAGATCAACAGGAGGTTAAGAAAGATCGA,0.982
9,TCTAGTTGGTCAAAGGTCATACACTCGAAATGCG,5.38
10,GCATGTAGGTAATACAAGGTGAAAGTCCGATTGT,0.342
11,AGAAGGAGGTTATACGTAGATCAGGGAAGAAAGT,0.711
12,CAAACTAGGTCAAGGTCAAAGACGGTTTGTGCCA,4.74
13,TAGCCTAGGTCATGCGGGCAAGTATAGTGTCGGC,2.21
14,ACAGACAGGTGAGTGAAGTTAACTCAGCTGGACG,-0.576
15,ACTAGCAGGCCAAGATTGGGTCACTCAAACAAAG,0.16
16,TCATATAGGTAATATAGGTGAAAGTCGGCATCTA,0.836
17,CGTCAAAGTTCAAAGTAACGTAACAGAAAGCAGC,4.09
18,TCTTGTAGATCAAGCAGGTTAGGAAAGCCTGAGT,0.203
19,ATATGTAGGTTAAGGGTCATTCAGGTTGGTTCGC,5.83
20,ACTTACGGGTCAACGAGCTTATAGCACGCGTATA,3.97
